Measured values: PubChem BioAssay (NCATS)
Records with an inconclusive call do not appear. Activity calls are given as the source filed them. Unless noted, calls follow the shape of the dose curve; as a rule, active = well fitted curve in either direction with a large enough effect (not every such curve was filed as active); inconclusive = small, poorly fitted or top-dose-only effect, or another doubt; inactive = flat fitted curve, though single readings scatter.

What was measured:
[1] = AP1 Signaling Pathway (AID 357); conditions: ME-180 AP-1-bla reporter, EGF-induced, beta-lactamase ratio, 5 h; at 17.2 µM (top of the series) unless noted; also: % is scaled to controls: 0 for no effect and ±100 for the full control effect
How it was run: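 Read-out was the 460nm/530nm emission ratio (excitation 405nm) after CCF4 loading for 2.5 hours at room temperature. Cells carried an AP-1-driven beta-lactamase reporter, were stimulated with EC50 EGF plus compound for 5 hours, and AC50 values came from titrations.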

[2] = NFAT Signaling Pathway (AID 444); conditions: Jurkat NFAT-bla M1, carbachol, beta-lactamase ratio, 5 h; at 17.2 µM (top of the series) unless noted;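 also: carbachol stimulus at about its EC50 of 1 µM final; % is scaled to controls: 0 for no effect and ±100 for the full control effect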
How it was run: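 Read-out: CCF4 FRET ratio (460 nm/530 nm) after 1 h RT dye loading, used for %activity and AC50 from titration series. Cells: Jurkat NFAT-β-lactamase/M1 line, treated with compound plus 1 uM carbachol for 5 h, 37 °C.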

[3] = Stat Signaling Pathway (AID 446); conditions: ME-180 SIE beta-lactamase reporter, IL-6 stimulated, 5 h; at 17.2 µM (top of the series) unless noted;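 also: ME-180 cervical cancer cells given 40 pM IL-6 alongside compound; SIE-controlled beta-lactamase reporter measured as 460/530 nm FRET emission ratio; % is scaled to controls: 0 for no effect and ±100 for the full control effect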
How it was run: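 Normalization used AC90 stimulation (300 pM IL-6) and AC90 inhibition (125 nM pan-JAK inhibitor at 40 pM IL-6). The underlying signal is SIE-driven beta-lactamase in ME-180 cells after 5 h IL-6 exposure with compound.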

[4] = molecular target: Glucocorticoid receptor (Homo sapiens) (UniProt P04150); experiment: GR-GFP Redistribution (AID 450;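 active = compounds whose dose series gives a full or clear partial fitted curve of increased nuclear translocation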; also: potency is read from the fitted curve at half-maximal effect)
Sequence of Glucocorticoid receptor (Homo sapiens) (P04150 whole entry, looked up): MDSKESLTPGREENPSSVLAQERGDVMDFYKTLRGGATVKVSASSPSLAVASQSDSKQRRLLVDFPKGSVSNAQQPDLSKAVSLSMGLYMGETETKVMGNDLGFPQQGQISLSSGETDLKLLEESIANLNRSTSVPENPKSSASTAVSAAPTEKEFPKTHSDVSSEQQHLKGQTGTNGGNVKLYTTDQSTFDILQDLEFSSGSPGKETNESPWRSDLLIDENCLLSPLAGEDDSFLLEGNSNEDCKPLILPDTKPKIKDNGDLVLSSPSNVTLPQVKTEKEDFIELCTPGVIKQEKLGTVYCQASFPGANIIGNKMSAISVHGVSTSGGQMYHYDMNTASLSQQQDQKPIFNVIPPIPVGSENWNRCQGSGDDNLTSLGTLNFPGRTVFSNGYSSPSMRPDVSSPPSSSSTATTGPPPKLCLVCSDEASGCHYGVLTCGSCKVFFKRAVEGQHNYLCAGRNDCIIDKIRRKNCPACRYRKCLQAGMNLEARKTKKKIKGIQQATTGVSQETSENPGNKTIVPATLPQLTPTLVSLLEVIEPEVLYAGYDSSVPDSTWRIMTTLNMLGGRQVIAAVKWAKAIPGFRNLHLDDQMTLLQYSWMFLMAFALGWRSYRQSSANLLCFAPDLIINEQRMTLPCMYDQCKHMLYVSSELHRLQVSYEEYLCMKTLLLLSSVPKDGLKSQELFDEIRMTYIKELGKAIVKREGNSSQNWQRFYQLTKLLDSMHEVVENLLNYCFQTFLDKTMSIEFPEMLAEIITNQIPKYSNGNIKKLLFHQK

[5] = qHTS Assay for Identification of Small Molecule Agonists for Hypoxia Response Element Signaling Pathway (AID 914; active = well fitted activation curve with a large enough effect in the signal ratio, with a control signal flat, not every such curve was filed as active; the % refers to the signal ratio; also: potency is read from the fitted curve at half-maximal effect; as to activation: % of control where 0% means no effect); conditions: ME-180 (cervical carcinoma) HRE-bla reporter, beta-lactamase ratio, CoCl2, 17 h; activation: stronger effect = higher value
How it was run: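 Compounds in a titration series were added to ME-180 reporter cells alongside an EC50 level of CoCl2. After 17 hours, beta-lactamase activity was read as the 460nm/530nm emission ratio of CCF4, giving AC50 values.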

[6] = molecular target: 3',5'-cyclic-AMP phosphodiesterase 4B (Homo sapiens) (UniProt Q07343); experiment: qHTS Assay for Inhibitors of PDE-IV (AID 607; active = well fitted activation curve with a large enough effect in the main read-out, with a control signal flat, not every such curve was filed as active; also: % of control where 0% means no effect)
Sequence of 3',5'-cyclic-AMP phosphodiesterase 4B (Homo sapiens) (Q07343 whole entry, looked up): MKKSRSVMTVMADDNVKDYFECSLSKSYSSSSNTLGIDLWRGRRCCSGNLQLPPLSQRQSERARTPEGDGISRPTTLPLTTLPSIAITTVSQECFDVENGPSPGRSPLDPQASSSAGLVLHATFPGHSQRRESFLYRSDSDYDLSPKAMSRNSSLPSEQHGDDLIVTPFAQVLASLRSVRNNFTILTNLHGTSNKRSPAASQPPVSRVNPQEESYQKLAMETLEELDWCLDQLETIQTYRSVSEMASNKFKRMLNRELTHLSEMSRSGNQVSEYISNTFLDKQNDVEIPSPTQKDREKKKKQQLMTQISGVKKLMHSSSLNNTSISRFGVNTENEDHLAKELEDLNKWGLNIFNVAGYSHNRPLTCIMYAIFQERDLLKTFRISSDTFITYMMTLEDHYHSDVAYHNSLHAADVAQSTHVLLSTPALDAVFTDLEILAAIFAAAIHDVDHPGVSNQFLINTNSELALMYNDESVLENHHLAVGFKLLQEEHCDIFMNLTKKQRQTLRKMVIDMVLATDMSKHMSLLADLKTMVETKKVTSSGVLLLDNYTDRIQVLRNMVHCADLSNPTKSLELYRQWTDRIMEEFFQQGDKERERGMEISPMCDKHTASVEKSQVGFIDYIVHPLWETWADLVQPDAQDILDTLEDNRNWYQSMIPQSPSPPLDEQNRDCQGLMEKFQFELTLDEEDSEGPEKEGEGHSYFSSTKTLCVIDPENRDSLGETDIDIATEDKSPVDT
How it was run: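 HEK293 ACTOne cells with CNG channel (1000/well), endogenous PDE4; membrane potential dye, compounds up to 22.9 uM final. Fluorescence Ex 535/Em 590; RO 20-1724 (100 uM final) as reference.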

[7] = molecular target: Guanine nucleotide-binding protein G(i) subunit alpha-1 (Homo sapiens) (UniProt P63096); experiment: qHTS Assay for Inhibitors of RGS12 GoLoco Motif Activity (Green Fluorophore) (AID 879; active = well fitted curve in the direction sought with a large enough effect; an effect the other way counts as inactive or inconclusive;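 also: 0% = labeled peptide with Gαi1 and full inhibition = labeled peptide alone without protein; negative values mean loss of peptide binding seen as reduced polarization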)
Sequence of Guanine nucleotide-binding protein G(i) subunit alpha-1 (Homo sapiens) (P63096 whole entry, looked up): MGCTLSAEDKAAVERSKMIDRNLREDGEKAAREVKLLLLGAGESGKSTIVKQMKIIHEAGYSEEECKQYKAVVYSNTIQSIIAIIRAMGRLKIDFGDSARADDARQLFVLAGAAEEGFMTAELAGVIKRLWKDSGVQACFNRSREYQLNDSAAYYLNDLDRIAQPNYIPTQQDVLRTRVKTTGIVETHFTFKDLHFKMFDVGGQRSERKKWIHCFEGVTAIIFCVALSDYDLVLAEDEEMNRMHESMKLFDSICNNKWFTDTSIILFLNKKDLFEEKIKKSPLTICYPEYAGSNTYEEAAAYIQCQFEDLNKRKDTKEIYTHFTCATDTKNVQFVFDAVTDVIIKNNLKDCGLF
How it was run: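 A drop in FITC polarization marked displacement of the FITC-tagged RGS12 GoLoco peptide (10 nM) from Gαi1 (50 nM). Compounds were incubated 10 min at room temperature in Tris pH 7.5 buffer containing 150 mM NaCl, 0.1 mM GDP and 0.05% NP40; unlabeled peptide titration served as control.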

[8] = qHTS Assay for Identification of Small Molecule Agonists for Thrombopoietin (TPO) Signaling Pathway (AID 917; active = well fitted curve in the direction sought with a large enough effect; an effect the other way counts as inactive or inconclusive; also: % is scaled to controls: 0 for no effect and ±100 for the full control effect)
How it was run: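 Cell-based luciferase reporter screen. Mouse Ba/F3 line stably expressing human TPO receptor; IL-3 removed overnight before plating. Co-treatment with compound and EC50 TPO (26 pM), 24 hrs at 37 C, then luminescence.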

[9] = molecular target: Pyruvate kinase (Leishmania mexicana) (UniProt Q27686); experiment: qHTS Validation Assay for Inhibitors of Leishmania Mexicana Pyruvate Kinase (AID 945; active = well fitted curve in the direction sought with a large enough effect; an effect the other way counts as inactive or inconclusive;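 also: 0% = DMSO only neutral control wells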)
Sequence of Pyruvate kinase (Leishmania mexicana) (Q27686 2-499 E452W): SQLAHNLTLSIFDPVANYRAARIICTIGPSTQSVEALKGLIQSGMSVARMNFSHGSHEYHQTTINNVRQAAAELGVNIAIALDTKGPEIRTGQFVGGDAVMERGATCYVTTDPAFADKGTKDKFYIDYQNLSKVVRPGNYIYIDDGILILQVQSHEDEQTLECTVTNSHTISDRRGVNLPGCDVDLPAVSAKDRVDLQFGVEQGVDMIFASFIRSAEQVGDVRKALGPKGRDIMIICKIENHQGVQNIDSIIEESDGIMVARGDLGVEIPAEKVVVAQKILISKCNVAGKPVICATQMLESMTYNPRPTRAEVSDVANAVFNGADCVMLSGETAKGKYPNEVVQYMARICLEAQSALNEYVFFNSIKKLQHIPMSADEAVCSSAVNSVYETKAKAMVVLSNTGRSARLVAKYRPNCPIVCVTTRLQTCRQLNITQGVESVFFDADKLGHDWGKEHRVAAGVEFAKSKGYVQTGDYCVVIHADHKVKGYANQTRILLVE
How it was run: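 Pyruvate kinase activity of E451W LmPYK (0.2 nM) was followed as ATP output after 1 h at room temperature with 0.5 mM PEP and 0.1 mM ADP, detected by PKLight luminescence.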

[10] = molecular target: Pyruvate kinase PKM (Homo sapiens) (UniProt P14618); experiment: qHTS Assay for Activators of Human Muscle Pyruvate Kinase (AID 954; active = well fitted curve in the direction sought with a large enough effect, not every such curve was filed as active;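 also: 0% = uninhibited enzyme and -100% = no enzyme or full thiadiazolimine inhibition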)
Sequence of Pyruvate kinase PKM (Homo sapiens) (P14618 whole entry, looked up): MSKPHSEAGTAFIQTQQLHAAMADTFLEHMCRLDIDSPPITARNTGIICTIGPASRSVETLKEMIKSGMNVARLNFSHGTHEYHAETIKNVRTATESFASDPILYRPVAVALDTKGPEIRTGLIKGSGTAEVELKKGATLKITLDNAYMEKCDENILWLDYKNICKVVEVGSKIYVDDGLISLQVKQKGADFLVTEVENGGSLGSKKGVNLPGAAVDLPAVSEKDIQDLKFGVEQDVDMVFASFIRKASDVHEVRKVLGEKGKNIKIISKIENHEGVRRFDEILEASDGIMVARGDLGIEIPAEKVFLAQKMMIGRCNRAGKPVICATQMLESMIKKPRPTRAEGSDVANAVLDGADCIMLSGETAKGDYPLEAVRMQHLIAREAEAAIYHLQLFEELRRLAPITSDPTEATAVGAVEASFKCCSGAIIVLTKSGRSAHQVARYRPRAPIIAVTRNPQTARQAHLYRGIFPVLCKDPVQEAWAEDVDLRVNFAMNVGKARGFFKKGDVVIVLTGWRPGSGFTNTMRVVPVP
How it was run: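 Compound pinned into substrate mix (0.5 mM PEP, 0.1 mM ADP), then 0.1 nM PKM2 added; 1 h, RT. Stop/detection luciferase reagent added, luminescence read. Normalized to no-inhibition and no-enzyme or reference-inhibitor controls.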

[11] = molecular target: Alpha-galactosidase A (Homo sapiens) (UniProt P06280); experiment: Counterscreen for Glucocerebrosidase Inhibitors: qHTS Assay for Human alpha-Galactosidase at pH 4.5 (AID 992; active = well fitted curve in the direction sought with a large enough effect; an effect the other way counts as inactive or inconclusive; also: 0% is about no effect)
Sequence of Alpha-galactosidase A (Homo sapiens) (P06280 whole entry, looked up): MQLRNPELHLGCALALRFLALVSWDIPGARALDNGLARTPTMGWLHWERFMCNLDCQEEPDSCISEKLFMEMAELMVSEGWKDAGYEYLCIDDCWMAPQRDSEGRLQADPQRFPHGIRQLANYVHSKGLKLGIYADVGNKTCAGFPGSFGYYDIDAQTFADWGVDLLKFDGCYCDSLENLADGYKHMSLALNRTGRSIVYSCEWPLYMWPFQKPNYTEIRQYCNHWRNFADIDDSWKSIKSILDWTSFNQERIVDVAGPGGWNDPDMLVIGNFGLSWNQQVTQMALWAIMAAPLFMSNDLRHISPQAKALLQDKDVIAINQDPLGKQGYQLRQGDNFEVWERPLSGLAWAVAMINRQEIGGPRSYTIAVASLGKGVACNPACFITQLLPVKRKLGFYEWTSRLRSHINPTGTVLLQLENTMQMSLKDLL
How it was run: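 Steps: enzyme (2 nM final), then compound across 0.7 nM to 77 uM, then 80 uM fluorogenic galactopyranoside substrate; incubate 20 min at room temperature; quench at pH 10; measure fluorescence at 365/440 nm.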

[12] = molecular target: Mitogen-activated protein kinase 10 (Mus musculus) (UniProt Q61831); experiment: JNK3 AlphaScreen Assay (AID 530)
How it was run: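 qHTS titrations with 15 min compound pre-incubation before adding ATP (10 uM final). Read-out: AlphaScreen of Ser73-phosphorylated biotin-GST-cJun using HepG2 lysate JNK3 activated by IL-1β and TNFα.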

[13] = molecular target: Ubiquitin carboxyl-terminal hydrolase 1 (Homo sapiens) (UniProt O94782); experiment: Inhibitors of USP1/UAF1: Pilot qHTS (AID 504865; active = well fitted curve in the direction sought with a large enough effect; an effect the other way counts as inactive or inconclusive;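 also: rhodamine fluorescence freed from ubiquitin-rhodamine substrate followed over time; top concentration of the series differs between compounds; % is scaled to controls: 0 for no effect and ±100 for the full control effect; nearly all actives have a fitted effect of over 35% in size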)
Sequence of Ubiquitin carboxyl-terminal hydrolase 1 (Homo sapiens) (O94782 whole entry, looked up): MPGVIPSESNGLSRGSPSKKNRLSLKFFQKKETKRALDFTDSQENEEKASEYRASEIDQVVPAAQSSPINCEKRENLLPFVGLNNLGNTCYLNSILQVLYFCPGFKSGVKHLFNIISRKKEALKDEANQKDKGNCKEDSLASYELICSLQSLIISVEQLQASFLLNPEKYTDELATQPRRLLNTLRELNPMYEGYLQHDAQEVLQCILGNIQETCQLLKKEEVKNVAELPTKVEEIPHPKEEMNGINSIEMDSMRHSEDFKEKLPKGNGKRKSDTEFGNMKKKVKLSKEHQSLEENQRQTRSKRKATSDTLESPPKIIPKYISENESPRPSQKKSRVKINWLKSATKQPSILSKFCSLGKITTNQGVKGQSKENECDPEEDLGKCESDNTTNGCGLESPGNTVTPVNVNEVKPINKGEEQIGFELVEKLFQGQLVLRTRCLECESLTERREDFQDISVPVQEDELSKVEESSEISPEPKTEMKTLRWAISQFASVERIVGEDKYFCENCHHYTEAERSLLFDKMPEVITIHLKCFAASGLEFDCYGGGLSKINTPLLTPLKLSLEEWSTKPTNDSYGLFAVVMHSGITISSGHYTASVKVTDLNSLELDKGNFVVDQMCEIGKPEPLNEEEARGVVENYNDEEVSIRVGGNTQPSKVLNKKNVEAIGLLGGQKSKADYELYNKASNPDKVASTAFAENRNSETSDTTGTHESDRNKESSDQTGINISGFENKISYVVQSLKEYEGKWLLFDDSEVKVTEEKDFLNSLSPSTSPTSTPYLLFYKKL
How it was run: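 In 50mM HEPES pH 7.8 containing 0.5mM EDTA, 1mM TCEP, 0.1 mg/ml BSA and 0.01% Tween-20, 1nM USP1/UAF1 is exposed to compound for 15 min, then Ub-Rho (150nM final) is added and fluorescence is read over time.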

COc1cccc(Cn2c(Oc3ccccc3)nc3c2c(=O)n(C)c(=O)n3C)c1
inactive: activity change, negative = inhibition [1] -23.1% | activity change, negative = inhibition [2] -10.8% | activity, negative = inhibition [3] -11.1% | Potency [4] > 20.6 µM | activation [5] -17.4%

COc1ccc(C2CC(C(F)(F)F)n3ncc(C(=O)Nc4cccc(O)c4)c3N2)cc1OC (configuration not stated)
inactive: activity change, negative = inhibition [1] -24.1% | activity change, negative = inhibition [2] -0.0394% | activity, negative = inhibition [3] -21.1% | Potency [4] > 20.6 µM | activation [5] -22.3%

O=C1C(=O)N(Cc2cccnc2)C(c2ccccn2)/C1=C(/O)c1ccccc1 (configuration not stated)
inactive: activity change, negative = inhibition [1] -5.8% | activity change, negative = inhibition [2] -4.6% | activity, negative = inhibition [3] 4.87% | Potency [4] > 20.6 µM | activation [5] 2.14%

CSc1cc(C)nc(N(C)C(C)=O)n1
inactive: activity change, negative = inhibition [1] 16.9% | activity change, negative = inhibition [2] -4.07% | activity, negative = inhibition [3] -0.18% | Potency [4] > 20.6 µM | activation [5] 14.1%

Cc1ccc(-c2n[nH]c(=O)c3ccccc23)cc1S(=O)(=O)NCCN1CCOCC1
inactive: activity change, negative = inhibition [1] 1.31% | activity change, negative = inhibition [2] -9.43% | activity, negative = inhibition [3] 1.81% | Potency [4] > 20.6 µM | activation [5] -17.3%

CCOc1ccc(/C(O)=C2/C(=O)C(=O)N(CCN(C)C)C2c2ccccc2)cc1Cl (configuration not stated)
inactive: activity change, negative = inhibition [1] 8.45% | activity change, negative = inhibition [2] 1.62% | activity, negative = inhibition [3] 7.84% | Potency [4] > 20.6 µM | activation [5] 2.13%

O=C(NC1CCS(=O)(=O)C1)c1c(NC(=O)C2COc3ccccc3O2)sc2c1CCCC2 (configuration not stated)
active: Potency [5] 5.01 µM
inactive: activity change, negative = inhibition [1] -20.8% | activity change, negative = inhibition [2] -18.5% | activity, negative = inhibition [3] -9.79% | Potency [4] > 20.6 µM

C=C(C)CN(CC)CCC(=O)Nc1ccc(OC)cc1OC
inactive: activity change, negative = inhibition [1] -7.43% | activity change, negative = inhibition [2] 3.18% | activity, negative = inhibition [3] 6.14% | Potency [4] > 20.6 µM | activation [5] -8.71%

CC1(C)CC(=O)C=C(N=CC2=C(O)CC(C)(C)CC2=O)C1
inactive: activity change, negative = inhibition [1] 4.05% | activity change, negative = inhibition [2] -11.2% | activity, negative = inhibition [3] 12.2% | Potency [4] > 20.6 µM | activation [5] -17.7%

CCOc1ccc(C2C(C#N)=C(N)SC(N)=C2C#N)cc1OC
inactive: activity change, negative = inhibition [1] 0.186% | activity change, negative = inhibition [2] 10.8% | activity, negative = inhibition [3] -5.25% | Potency [4] > 20.6 µM | activation [5] -15.3%

COc1ccc(CCn2c(=N)c(C#N)cc3c(=O)n4ccccc4nc32)cc1
inactive: activity change, negative = inhibition [1] -1.65% | activity change, negative = inhibition [2] -0.836% | activity, negative = inhibition [3] 3.03% | Potency [4] > 20.6 µM | activation [5] 22.3%

c1ccc2c(c1)CCC[C@H]2C1=NCCN1
inactive: activity change, negative = inhibition [1] 4.49% [at 38 µM] | activity change, negative = inhibition [2] -2.65% [at 38 µM] | activity, negative = inhibition [3] 7.24% [at 38 µM] | Potency [6] | outcome [7] | Potency [8] | Potency [9] | outcome [10] | outcome [11]

O=C(NC[C@@H]1CCCCN1)c1cc(OCC(F)(F)F)ccc1OCC(F)(F)F
inactive: activity change, negative = inhibition [1] -1.96% | activity change, negative = inhibition [2] -7.71% | activity, negative = inhibition [3] 4.72% | Potency [12] | Potency [6] | Potency [13]

C=CCn1c(N)c(C(=O)OC(C)(C)C)c2nc3ccccc3nc21
active: Potency [5] 10 µM
inactive: activity change, negative = inhibition [1] -16.9% | activity change, negative = inhibition [2] 3.64% | activity, negative = inhibition [3] -6.1% | Potency [4] > 20.6 µM

CC(=O)Nc1ccccc1O
inactive: activity change, negative = inhibition [1] 0.55% | activity change, negative = inhibition [2] 16% | activity, negative = inhibition [3] 2.83% | activation [5] 8.91%

O=C(Cc1ccccc1)Nc1cccc(-c2nnc(-c3ccco3)o2)c1
inactive: activity change, negative = inhibition [1] -23.3% | activity change, negative = inhibition [2] 11.7% | Potency [4] > 20.6 µM

Cc1cc(OCC(=O)Nn2cnnc2)ccc1Br
inactive: activity change, negative = inhibition [1] 11.6% | activity change, negative = inhibition [2] -7.1% | activity, negative = inhibition [3] 4.67% | Potency [4] > 20.6 µM | activation [5] 8.36%

CNc1nc(C)c(C#N)cc1C(C)=O
inactive: activity change, negative = inhibition [1] -13.3% | activity change, negative = inhibition [2] -1.5% | activity, negative = inhibition [3] -6.02% | Potency [4] > 20.6 µM | activation [5] 6.97%

COC(=O)c1[nH]c(C)c(/C(O)=C2\C(=O)C(=O)N(CCN3CCOCC3)C2c2ccccc2OC)c1C (configuration not stated)
inactive: activity change, negative = inhibition [1] 3.47% | activity change, negative = inhibition [2] 17.3% | activity, negative = inhibition [3] -6.01% | Potency [4] > 20.6 µM | activation [5] 0.0679%

CCOc1ccc(NC(=O)CSC2=C(C#N)C(c3ccc4c(c3)OCO4)CC(=O)N2)cc1 (configuration not stated)
inactive: activity change, negative = inhibition [1] -17.2% | activity change, negative = inhibition [2] -5.95% | activity, negative = inhibition [3] -3.62% | Potency [4] > 20.6 µM | activation [5] -0.0576%
